Each structure is given as a SMILES string. Screen size: about 65,000 compounds; about 2,100 (3.2%) showed an effect of 50% or more. The median lay at about -52%. What follows is part of a selection rich in strong results, with near analogues and random picks from the rest.

The test has as its system Plasmodium falciparum. As to the kind of experiment: Screen against P. falciparum Asexual Blood Stage (ABS), at 5uM. The note with it: tested at 5 uM. In kind it is functional, Dd2.
As for `CC1=N[C@@]2(CC[C@@H]3CN(Cc4ccccc4)C[C@@H]32)C(=O)N1CC1CC1`, the INHIBITION was 17.7%.

Consider `Cc1nn(C)c2c(=O)n(C(C)C)c(NCCc3ccccc3)nc12`, for which the INHIBITION is 13.9%.

Take `CCn1cc(-c2cc(-c3cc(CN(C)C)cs3)nc(N)c2C#N)c(C)n1`: the INHIBITION is given as 60.3%.

On to `COCCN1CCCC1c1cccc2c1OCCO2` (stereo not drawn), for which the INHIBITION is -0.537%.

As for `CC(C)Nc1nc(N2CCCC2)nc2c1CN(C(C)C)CC2`, the INHIBITION is recorded as 66.8%.

For `CN1CCN(Cc2ccccc2CNC(=O)c2cc(Cl)ccc2F)CC1`, the INHIBITION is on record as 66.5%.

Take `c1coc(-c2noc(CN3CCc4cncnc4C3)n2)c1`: the INHIBITION was 31%.

For the compound `CC(=O)N1CCCC(c2ccc(Br)cn2)C1` (stereo not drawn), the INHIBITION came out at -147%.

As for `CCOCCC1(C(=O)N2CCCC(c3ncc[nH]3)C2)CCCC1` (stereo not drawn), the INHIBITION was -71.1%.

`COCCN1C[C@@H]2[C@@H](OC)CCN(Cc3cccs3)[C@@H]2C1`: the INHIBITION was 66.1%.

As for `CC(C)CN1CC[C@@H]2[C@@H]1CCN2S(=O)(=O)c1cccs1`, the INHIBITION is given as 17.9%.

With `CC(CNC(=O)c1ccc(=O)[nH]n1)N1CCc2ccccc21` (stereo not drawn), the INHIBITION is given as -120%.

`O=C(O)[C@@H]1CN(C(=O)Cc2ccccc2Cl)C[C@H]1C1CC1`: the INHIBITION was found to be -94%.

Regarding `CCNC(=O)[C@@H]1C[C@H](N)CN1Cc1ccc(Sc2ccc(C)cc2)o1`, the INHIBITION is listed as 64.6%.

Consider `COc1cc(CNCc2c(C(C)C)nn(C)c2N(C)C)ccn1`, for which the INHIBITION was -67.4%.

Take `Cc1ccc(-c2c(C(=O)NC3CCN(C)CC3)csc2C)cc1`: the INHIBITION is listed as 61.9%.

On to `CCc1nnsc1C(=O)NC1CCN(CCOc2ccc(Br)cc2)CC1`, for which the INHIBITION is listed as 2.8%.

Take `Cc1nn(C)c(Cl)c1C1CCCN1CC(=O)NC1CCCC1` (stereo not drawn): the INHIBITION is listed as 13%.

Turning to `CNC(=O)c1cn2cc(-c3ccccc3Cl)n(CC=C(C)C)c(=O)c2n1`, the INHIBITION is recorded as 68.2%.

As to `O=C(c1ccc(Cl)cc1)N1CCn2c(nn(-c3cccc(Cl)c3)c2=O)C1`, the INHIBITION is reported as -1.25%.

`CCCS(=O)(=O)N1C[C@@H]2CN(Cc3cnn(C)c3)CCO[C@@H]2C1`: the INHIBITION is on record as -67.3%.

For the compound `O=C(c1c[nH]nn1)N1CCCC1C1CCCCC1` (stereo not drawn), the INHIBITION is reported as 51%.

Take `Cc1ccc2c(c1)CN(C(=O)c1cnc(C)cn1)C(CN(C)C)CO2` (stereo not drawn): the INHIBITION is -86.1%.

For `Cc1cccc(OCCNC(=O)CN2CCCC2c2noc(C)n2)c1` (stereo not drawn), the INHIBITION was 31.6%.

As to `O=C(NCc1ccco1)[C@@H]1CC[C@@H]2[C@@H](CCN2Cc2ccc(F)cc2)O1`, the INHIBITION was 67.2%.

For the compound `COc1ccc(CN2C[C@H](OCC3CCOCC3)[C@H]3COC[C@H]32)cc1`, the INHIBITION is -12.7%.

As for `Cc1cn2c(n1)CCC(NC(=O)CCCOCc1ccccc1)C2` (stereo not drawn), the INHIBITION is -45.8%.

Take `CCn1nc(C)c(CNC(=O)c2nnc3ccc(Cl)cc3n2)c1C`: the INHIBITION turned out to be -2.95%.

In the case of `O=C(c1cccnc1SCc1ccccc1)N1CCOCC1`, the INHIBITION is -36.4%.

With `Cc1ccc(C(=O)N2CCN(Cc3cccs3)CC2)n1C`, the INHIBITION was -20.2%.

On to `Brc1csc(-c2noc(C3COCCO3)n2)c1` (stereo not drawn), for which the INHIBITION is -301%.

Consider `O=C(NCCn1ccnc1)c1ccn(-c2cccc(F)c2)n1`, for which the INHIBITION is recorded as -1.32%.

Turning to `COc1ccc2c(c1)C(NCCc1ncc(C)s1)CCCO2` (stereo not drawn), the INHIBITION came to -31.7%.

For `Cc1nn(-c2ccccc2)c(C)c1-c1ccnc(N2CCCOCC2)n1`, the INHIBITION is given as -64.7%.

Consider `Cn1cnnc1C1CCN(C(=O)c2cc3c(s2)CCCC3)CC1`, for which the INHIBITION is on record as -21.6%.

As for `c1ccc(Cn2ccnc2CNC2CCCOc3ccccc32)cc1` (stereo not drawn), the INHIBITION worked out at 42.5%.

For `c1ccc(OCCNC2=NCCCN2)cc1`, the INHIBITION amounted to 16.3%.

Regarding `Fc1ccc(CN2CCO[C@H]3[C@H](OCC4CCCC4)CC[C@@H]32)cc1`, the INHIBITION is recorded as -74.2%.

In the case of `Cn1cc(CN2C[C@H](N3CCOCC3)[C@@H]3OCCC[C@@H]32)cn1`, the INHIBITION is recorded as -93.3%.

`COc1nccc(N2CC[C@@H](N3CCC(O)CC3)[C@H](O)C2)c1C#N`: the INHIBITION is recorded as -75.9%.

In the case of `COCCNC(=O)[C@H]1C[C@@H]2CCN(Cc3nccs3)C[C@H]2O1`, the INHIBITION was -127%.

Turning to `CN(Cc1cccc(OCCO)c1)Cc1cccc2ncccc12`, the INHIBITION is recorded as -10.8%.

Take `CO[C@H]1CN(C(=O)c2ccc3oc(C)cc3c2)C[C@@]12CCCO2`: the INHIBITION is -39.5%.

As for `c1cnn(CC2CCCN2c2ncnc3ccsc23)c1` (stereo not drawn), the INHIBITION was determined as -122%.

For `OC1(CN2CCCCC2)CCN(c2cccc(C(F)(F)F)n2)C1` (stereo not drawn), the INHIBITION turned out to be 60.4%.

Regarding `COCCNCc1cc2c(C)cc(C)cc2n2c(=O)n(C)nc12`, the INHIBITION is listed as -43%.

As to `CCN(CC)CCn1cnc(-c2ccccc2)c1-c1cnn(CC)c1`, the INHIBITION is given as 20.8%.

Take `O=C(O)[C@@H]1CN(C(=O)c2ccc3[nH]nnc3c2)C[C@H]1c1ccccc1`: the INHIBITION is -123%.

With `CCC(Nc1nc(C)nc2onc(C)c12)c1nc(C)c(C)s1` (stereo not drawn), the INHIBITION is on record as -38.1%.

In the case of `CN1CCN(c2ccncc2S(=O)(=O)N2CCCCC2)CC1`, the INHIBITION is on record as -92.3%.

Take `C/N=C1/c2cc3cc(OC)ccc3n2CCN1Cc1ccccc1`: the INHIBITION is 25.3%.

For `COCCN1CCC2(CC1)CN(C(=O)c1ccco1)CCO2`, the INHIBITION is -29.3%.

For `CNC(=O)C1CCC2(CCN(c3nncs3)CC2)CO1` (stereo not drawn), the INHIBITION was -79.1%.

These data come from ChEMBL document CHEMBL4513216, “Probing the Open Global Health Chemical Diversity Library for Multistage-Active Starting Points for Next-Generation Antimalarials” (ACS Infect Dis, 2020).
